Screening data from PubChem.
ADAM17 inh: inhibits human ADAM17; recombinant ADAM17, EDANS/DABCYL FRET peptide cleavage; 370,000 tested, 0.83% active; inhibition, % at 6.95 µM;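 active means inhibition above the mean of compounds lying between control limits plus 3 SD, set per campaign, cut at about 8.5% in these data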
GRIN3A LBD mod: modulators (binders) of human NR3A ligand-binding domain; 340,000 tested, 2.5% active; Tm shift relative to glycine control, % at 25 µM; NR3A LBD differential scanning fluorimetry, Tm shift; 0% = protein alone, 100% = glycine-bound protein;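 active means melting temperature shift of at least 10% of the positive control shift, at one fixed dose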
ADAM10 inh: inhibitors of human ADAM10; O14672; recombinant ADAM10, EDANS/DABCYL FRET peptide cleavage, 3 h; inhibition, % at 7 µM; 370,000 tested, 0.62% active; AID 720582;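 active means inhibition above a per-campaign cutoff equal to the mean of compounds falling between control-based bounds plus 3 SD, cut at about 20% in these data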
Target sequence (O14672 214-748 limits assumed): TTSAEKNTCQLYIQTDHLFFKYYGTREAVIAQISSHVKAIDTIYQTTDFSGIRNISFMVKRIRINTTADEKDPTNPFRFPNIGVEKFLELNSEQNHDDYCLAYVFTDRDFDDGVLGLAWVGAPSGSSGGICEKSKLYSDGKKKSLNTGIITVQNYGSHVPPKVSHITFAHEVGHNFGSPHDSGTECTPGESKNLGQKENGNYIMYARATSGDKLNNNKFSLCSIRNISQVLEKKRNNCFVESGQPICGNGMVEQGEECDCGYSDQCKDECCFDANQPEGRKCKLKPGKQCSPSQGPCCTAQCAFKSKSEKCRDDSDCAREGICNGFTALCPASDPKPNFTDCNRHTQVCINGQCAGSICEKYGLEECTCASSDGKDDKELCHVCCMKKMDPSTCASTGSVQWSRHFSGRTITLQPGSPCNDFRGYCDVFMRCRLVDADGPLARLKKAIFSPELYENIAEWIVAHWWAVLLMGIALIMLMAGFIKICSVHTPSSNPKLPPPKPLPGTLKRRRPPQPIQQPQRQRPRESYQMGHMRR
proKLK7 act: activates the human kallikrein-7 zymogen | P49862 | purified proKLK7, EDANS-DABCYL substrate fluorescence; 100% is mature enzyme control, 0% vehicle | activation, % at 7 µM | 370,000 tested, 0.9% active | AID 652039;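 active means activation above the mean of all tested compounds plus 3 SD, computed per campaign excluding outliers beyond control limits, cut at about 13% in these data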
AHR act: activators of human aryl hydrocarbon receptor | P35869 | AHR-responsive luciferase reporter cells, luminescence | activation, % at 5 µM | 320,000 tested, 2.5% active; in the data active means activation above about 47%
rCAG binder: molecules binding r(CAG) RNA repeats | r(CAG) RNA repeat, TO-PRO-1 dye displacement fluorescence | inhibition, % at 3 µM | 370,000 tested, 1.3% active;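 active means inhibition above the plate cutoff, the mean of all test compounds on that plate plus 3 SD, cut at about 35% in these data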;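 further: higher means more dye released from RNA so lower well fluorescence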
Of the large screens only hits and unclear results are named; the others gave an inactive call. A selection: hits, their analogues and other compounds. The true share with any hit is near 7%.

O/N=C\c1cnc(N2CCN(c3ccccc3)CC2)s1	none
COCCNC(=O)C1(C)CCCN(C(=O)c2cc(C)oc2C)C1 (configuration not stated)	none (no result: GRIN3A LBD mod, AHR act)
C1=C(c2ccccc2)Nc2ncnn2C1c1ccccc1 (configuration not stated)	none
Cc1ccccc1CN1CCCCC(NC(=O)C2CCCC2)C1=O (configuration not stated)	none (no result: GRIN3A LBD mod, AHR act)
CSc1ccccc1C(=O)NC(C)c1ccc(-n2ccnc2)cc1 (configuration not stated)	AHR act 67
COC(=O)C(Cc1ccc(OC(=O)c2ccc(C)cc2)cc1)N1Cc2ccccc2C1=O (configuration not stated)	GRIN3A LBD mod 14 (no result: ADAM17 inh, ADAM10 inh, proKLK7 act, rCAG binder)
CCN(CC(=O)Nc1ccc(NC(C)=O)cc1)C(=O)/C=C/c1cn(-c2ccccc2)nc1-c1ccc(F)cc1	GRIN3A LBD mod 13.7
CCOc1ccc2nc(N/C(N)=N/C(=S)Nc3cccc(C)c3)nc(C)c2c1	GRIN3A LBD mod 23
COc1ccc(/C=N/NC(=O)c2cccc(NC(=O)c3ccc(Cl)cc3)c2)c(OC)c1	GRIN3A LBD mod 11
NC(=O)c1ncn([C@@H]2O[C@H](C(=O)N[C@H](Cc3c[nH]c4ccccc34)C(=O)N3CCN(CC(=O)N4CCCC4)CC3)[C@@H](O)[C@H]2O)n1	none (no result: GRIN3A LBD mod, AHR act)
Cc1cccc(-c2cc3c(N=O)c4ccccc4c-3n[nH]2)c1	AHR act 126.6
COc1ccc(NC(=S)/N=C(\N)Nc2nc(C)c3ccccc3n2)cc1	AHR act 65
Nc1cccc2cccc([N+](=O)[O-])c12	none (no result: AHR act)
CC(=O)NS(=O)(=O)c1ccc(NC(=O)c2cc(-c3cccs3)nc3ccccc23)cc1	none
O=C(COC(=O)c1ccc(Cl)c([N+](=O)[O-])c1)Nc1ccccc1OC(F)F	AHR act 55
O=C(N/N=C/c1cc([N+](=O)[O-])ccc1Cl)c1cc(-c2ccccc2)nc2ccccc12	none
Cc1sc(NC(=O)CSc2n[nH]c(N)n2)c(C#N)c1C	rCAG binder 50 (no result: AHR act)
O=c1c2cc3cc(Cl)ccc3nc2ncn1CCc1c[nH]c2ccccc12	none (no result: GRIN3A LBD mod, AHR act)
Cc1ccc(NC(=O)c2ccc3nc[nH]c3c2)nc1	none
COCCCNC(=O)C[C@H]1C[C@@]2(C(=O)OC)C(=C[C@H](C3CCCC3)O[C@@H]2C)N(Cc2ccco2)C1=O	none (no result: GRIN3A LBD mod, AHR act)
COc1ccccc1/C=N/NC(=O)c1ccc(NC(=O)c2cccc([N+](=O)[O-])c2)cc1	none (no result: ADAM17 inh, GRIN3A LBD mod, ADAM10 inh, proKLK7 act, rCAG binder)
CCCOc1nccc2c1n(C)c(=O)n2C	none (no result: GRIN3A LBD mod, AHR act)
COC(=O)[C@]12C[C@H](CC(=O)N3CCC(c4ccccc4)CC3)C(=O)N(Cc3cccc4ccccc34)C1=C[C@H](C(C)C)O[C@@H]2C1CC1	none (no result: GRIN3A LBD mod, AHR act)
COc1cc(S(=O)(=O)Nc2cccc(C)c2)ccc1N=Cc1c(C)[nH]n(-c2ccccc2)c1=O	none (no result: ADAM17 inh, GRIN3A LBD mod, ADAM10 inh, proKLK7 act, rCAG binder)
Nc1ccc(-c2nc3ccc(-c4nc5ccccc5o4)cc3[nH]2)cc1	GRIN3A LBD mod 18
Cc1cc(C)n(-c2nc(C)nc3c2cnn3-c2ccccc2)n1	AHR act 49
O=C(C1CCC(=O)N(C2CCCC2)C1)N1CCC(Oc2cccc(F)c2)CC1 (configuration not stated)	GRIN3A LBD mod 18
COc1ccc2[nH]c(=O)c3c(c2c1)OC(C)(C)C=C3	none
CCC(Sc1nncn1C)C(=O)Nc1nnc(-c2ccccc2Cl)s1 (configuration not stated)	AHR act 52
Cc1cc(C)nc(Nc2ccccc2Br)n1	none
Cc1ccc(C(=O)N2CCN(C(=O)C3CCCO3)CC2)cc1 (configuration not stated)	none
Cc1cc(N)c(-n2cc3c(=O)n(C)c(=O)n(C)c3c2)cc1C	AHR act 56
C/C=C/c1ccc([C@H]2[C@@H](CN(CC(C)C)S(=O)(=O)c3ccccc3[N+](=O)[O-])N(C(=O)Nc3cccc(OC)c3)[C@H]2CO)cc1	none (no result: GRIN3A LBD mod, AHR act)
CC1CCCCC1NC(=S)Nc1ccc(SC(F)F)cc1 (configuration not stated)	none
Cc1nnc(-c2cccc(Br)c2)c2cn(-c3ccccc3)nc12	AHR act 48
COc1ccccc1C=NN=C1c2ccccc2-c2ccccc21	none (no result: AHR act)
CC1CCN(C2CCN(S(=O)(=O)c3ccc(C(F)(F)F)cc3)CC2)CC1	none
Fc1cc(NC(=S)NCc2ccc(CNC(=S)Nc3ccc(Cl)c(F)c3)cc2)ccc1Cl	GRIN3A LBD mod 94
COc1ccc(N(C)C(=O)c2cnc(N3CCN(c4ncccn4)CC3)c3ccccc23)cc1	GRIN3A LBD mod 769
COc1ccc2[nH]c3c(c2c1)CCN[C@]31C(=O)Nc2ccccc21	none (no result: GRIN3A LBD mod, AHR act)
CC(=O)c1sc(=S)n(-c2ccccc2)c1C	none
FC(F)Oc1ccc(NC(=S)N2CCc3ccccc32)cc1	AHR act 51
O=C(Nc1cccnc1)Nc1cccc([N+](=O)[O-])c1	AHR act 77
CCCCC1CCC(C(=O)N(CCCC)c2c(N)n(CCCC)c(=O)[nH]c2=O)CC1 (configuration not stated)	none
Cc1ccccc1CNC(=O)C1C2C=CC3(CN(Cc4ccccc4)C(=O)C13)O2 (configuration not stated)	none (no result: GRIN3A LBD mod, AHR act)
O=C(Nc1nccs1)c1cc(-c2ccccn2)nc2c(Cl)cccc12	AHR act 76
CC(C)(C)CC(C)(C)c1ccc(O)c(Cc2ccc(Cl)cc2Cl)c1	GRIN3A LBD mod 12 (no result: AHR act)
Cc1cc(C)nc(NC2=NCC(=O)N2c2cccc(Cl)c2)n1	AHR act 65
CC1=C(C)CC(C(=O)Nc2nc(-c3ccc(F)cc3)c(C)s2)C(C(=O)O)C1 (configuration not stated)	none
COC(=O)[C@]1(CNC(=O)c2cc(F)ccc2F)CC(=O)N(C)[C@@H]1c1ccccc1	none (no result: GRIN3A LBD mod, AHR act)
CCc1c(-c2ccc(Br)cc2)ncn1CCc1ccccc1OC	none (no result: GRIN3A LBD mod, AHR act)
C#CCN1CC(COc2ccccc2)OCCS1(=O)=O (configuration not stated)	none (no result: GRIN3A LBD mod, AHR act)
CCN(CC(=O)Nc1ccc(NC(C)=O)cc1)C(=O)c1cc(-c2ccccc2)nn1-c1ccccc1	none
CCN(CC(=O)Nc1ccc(NC(C)=O)cc1)C(=O)/C=C/c1cn(-c2ccccc2)nc1-c1ccc(C)cc1	GRIN3A LBD mod 10.4
CCc1cc2c(nc1CC)CCCN2S(=O)(=O)c1ccc(C(F)(F)F)cc1	none (no result: GRIN3A LBD mod, AHR act)
COc1cc(OC)cc(C(=O)N[C@H](C(=O)OCC(=O)Nc2ccc(C)cc2C)C(C)C)c1	none
CC(=O)c1cccc(NC(=O)c2cnn3c(C)cc(C)nc23)c1	none (no result: GRIN3A LBD mod, proKLK7 act, AHR act, rCAG binder)
COc1ccc(N/C=C/C(=O)c2ccc(OC)c(OC)c2)cc1	none
O=C(O)c1cnn(-c2nc(-c3ccc(Cl)cc3)cs2)c1C(F)(F)F	GRIN3A LBD mod 28.2
COc1ccc(C(=O)Nc2nnc(SCC(=O)NC3CCCC3)s2)c(OC)c1	none
Cc1ccc2c(c1)C(CS(=O)(=O)NCC(C)C)NC2 (configuration not stated)	none (no result: GRIN3A LBD mod, AHR act)
CC(C)(C)C(=O)Nc1cccc(-c2nc3ccccc3[nH]2)c1	AHR act 61
Cc1ccc(C)n1-c1sc2c(c1C(=O)O)CCCC2	rCAG binder 35
